Laboratory results: the supplement of paper PMC11732987, “Enantioselective OTUD7B fragment discovery through chemoproteomics screening and high-throughput optimisation” (Communications Chemistry, 2025)

Legend:
Assay in all cases: log2 ratio of Biotin-Ahx-Ub-VS probe labelling (fragment/DMSO); higher = less target engagement (more negative = stronger competition), active = hit call of the paper (q ≤ 0.05, log2 ratio ≤ -1)
Conditions in all cases: compound concentration: 200 uM; treatment time: 3 h
[1] = biological target: USP34 (UniProt Q70CQ2)
Sequence of USP34 (Q70CQ2 whole entry, the tested form may be a part): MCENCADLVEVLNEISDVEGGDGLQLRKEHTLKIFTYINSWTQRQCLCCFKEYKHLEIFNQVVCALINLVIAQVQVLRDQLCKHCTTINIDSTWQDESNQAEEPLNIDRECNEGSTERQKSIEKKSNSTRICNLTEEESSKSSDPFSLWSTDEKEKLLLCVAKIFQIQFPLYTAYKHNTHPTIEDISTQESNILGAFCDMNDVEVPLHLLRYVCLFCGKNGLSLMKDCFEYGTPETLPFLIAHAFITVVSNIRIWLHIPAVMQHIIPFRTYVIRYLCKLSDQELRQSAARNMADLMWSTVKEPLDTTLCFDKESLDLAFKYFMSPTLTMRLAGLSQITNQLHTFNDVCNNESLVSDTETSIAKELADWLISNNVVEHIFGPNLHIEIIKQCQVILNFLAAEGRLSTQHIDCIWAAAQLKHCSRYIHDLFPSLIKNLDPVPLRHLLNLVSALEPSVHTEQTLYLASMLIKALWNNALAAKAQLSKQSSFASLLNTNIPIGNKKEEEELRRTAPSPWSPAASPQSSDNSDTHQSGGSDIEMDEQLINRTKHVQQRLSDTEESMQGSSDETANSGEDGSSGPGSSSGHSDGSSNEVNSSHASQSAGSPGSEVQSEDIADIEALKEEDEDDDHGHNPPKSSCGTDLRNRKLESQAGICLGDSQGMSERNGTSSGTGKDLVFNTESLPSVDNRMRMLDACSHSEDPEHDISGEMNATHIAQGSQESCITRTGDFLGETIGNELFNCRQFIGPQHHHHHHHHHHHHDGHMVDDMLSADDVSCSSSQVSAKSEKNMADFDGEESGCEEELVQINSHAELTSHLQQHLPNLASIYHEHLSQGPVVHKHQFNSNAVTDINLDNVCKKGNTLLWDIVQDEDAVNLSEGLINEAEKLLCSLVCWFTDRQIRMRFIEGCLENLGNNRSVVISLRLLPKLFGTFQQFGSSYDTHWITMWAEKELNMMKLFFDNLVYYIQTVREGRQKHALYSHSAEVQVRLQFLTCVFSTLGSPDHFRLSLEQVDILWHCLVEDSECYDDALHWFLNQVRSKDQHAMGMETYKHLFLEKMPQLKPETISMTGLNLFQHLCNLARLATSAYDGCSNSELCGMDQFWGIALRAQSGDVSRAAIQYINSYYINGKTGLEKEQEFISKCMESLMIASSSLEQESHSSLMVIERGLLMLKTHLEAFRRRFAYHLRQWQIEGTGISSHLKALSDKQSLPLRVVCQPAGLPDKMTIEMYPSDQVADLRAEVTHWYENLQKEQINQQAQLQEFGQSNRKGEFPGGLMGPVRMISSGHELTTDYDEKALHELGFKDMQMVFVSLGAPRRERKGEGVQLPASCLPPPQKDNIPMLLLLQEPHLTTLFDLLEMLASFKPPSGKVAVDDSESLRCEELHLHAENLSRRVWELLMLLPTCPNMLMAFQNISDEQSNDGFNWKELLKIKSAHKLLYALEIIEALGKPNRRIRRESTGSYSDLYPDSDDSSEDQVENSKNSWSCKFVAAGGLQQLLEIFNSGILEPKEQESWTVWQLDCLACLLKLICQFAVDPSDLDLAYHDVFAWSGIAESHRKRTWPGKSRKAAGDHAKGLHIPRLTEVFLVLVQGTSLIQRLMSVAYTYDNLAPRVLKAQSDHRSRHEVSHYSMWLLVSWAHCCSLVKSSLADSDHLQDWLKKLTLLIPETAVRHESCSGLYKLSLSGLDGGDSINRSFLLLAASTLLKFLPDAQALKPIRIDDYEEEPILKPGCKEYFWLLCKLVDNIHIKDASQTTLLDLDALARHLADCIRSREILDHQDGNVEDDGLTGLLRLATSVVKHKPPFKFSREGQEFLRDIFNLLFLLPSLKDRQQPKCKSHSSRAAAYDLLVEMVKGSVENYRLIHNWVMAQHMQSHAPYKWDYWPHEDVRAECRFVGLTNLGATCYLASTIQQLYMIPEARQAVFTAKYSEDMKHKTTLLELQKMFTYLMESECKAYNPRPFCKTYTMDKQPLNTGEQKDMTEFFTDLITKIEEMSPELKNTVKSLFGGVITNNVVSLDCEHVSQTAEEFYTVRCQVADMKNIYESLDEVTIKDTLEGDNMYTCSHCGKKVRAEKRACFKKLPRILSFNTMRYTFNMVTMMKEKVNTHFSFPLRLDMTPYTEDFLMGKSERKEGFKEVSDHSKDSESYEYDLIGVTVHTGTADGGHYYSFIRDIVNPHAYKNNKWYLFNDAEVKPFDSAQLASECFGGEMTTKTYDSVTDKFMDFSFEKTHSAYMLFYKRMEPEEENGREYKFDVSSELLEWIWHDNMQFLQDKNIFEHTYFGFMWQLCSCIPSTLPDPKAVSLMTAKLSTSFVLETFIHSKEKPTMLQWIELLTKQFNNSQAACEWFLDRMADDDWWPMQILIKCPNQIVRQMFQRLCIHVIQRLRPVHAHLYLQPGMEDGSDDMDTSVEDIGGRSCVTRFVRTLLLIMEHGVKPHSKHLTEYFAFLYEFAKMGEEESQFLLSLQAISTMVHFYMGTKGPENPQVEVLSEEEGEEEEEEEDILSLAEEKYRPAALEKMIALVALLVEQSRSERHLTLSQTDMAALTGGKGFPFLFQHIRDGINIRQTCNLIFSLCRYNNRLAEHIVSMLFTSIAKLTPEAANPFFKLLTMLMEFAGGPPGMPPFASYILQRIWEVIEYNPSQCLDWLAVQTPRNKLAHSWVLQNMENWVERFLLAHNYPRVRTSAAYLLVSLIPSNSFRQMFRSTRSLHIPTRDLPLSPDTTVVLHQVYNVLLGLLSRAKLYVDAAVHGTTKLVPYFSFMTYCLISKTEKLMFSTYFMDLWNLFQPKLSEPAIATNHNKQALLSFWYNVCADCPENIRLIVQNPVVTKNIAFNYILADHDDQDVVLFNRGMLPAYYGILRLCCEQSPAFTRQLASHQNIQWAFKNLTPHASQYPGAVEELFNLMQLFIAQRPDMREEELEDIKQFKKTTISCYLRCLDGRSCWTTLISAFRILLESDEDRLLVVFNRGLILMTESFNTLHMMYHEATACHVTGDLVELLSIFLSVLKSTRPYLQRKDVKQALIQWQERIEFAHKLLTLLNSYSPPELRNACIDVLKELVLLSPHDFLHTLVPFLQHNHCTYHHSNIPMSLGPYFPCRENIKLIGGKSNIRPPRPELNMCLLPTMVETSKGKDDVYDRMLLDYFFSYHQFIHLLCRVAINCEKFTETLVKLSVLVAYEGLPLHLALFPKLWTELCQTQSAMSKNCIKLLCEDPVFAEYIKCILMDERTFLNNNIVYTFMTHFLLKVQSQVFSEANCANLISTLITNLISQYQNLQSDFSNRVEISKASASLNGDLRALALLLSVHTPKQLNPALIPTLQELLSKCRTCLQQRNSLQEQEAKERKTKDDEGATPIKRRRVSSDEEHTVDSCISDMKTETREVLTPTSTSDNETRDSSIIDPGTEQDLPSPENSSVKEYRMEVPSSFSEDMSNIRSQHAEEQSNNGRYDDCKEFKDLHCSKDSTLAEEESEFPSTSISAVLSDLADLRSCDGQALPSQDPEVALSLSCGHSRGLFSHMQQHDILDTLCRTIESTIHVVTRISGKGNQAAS
Procedure, shortened: (§1)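 Labelling with Biotin-Ahx-Ub-VS (0.5 µM final, 1 h) followed a 3 h triplicate treatment of HEK293T lysate (495 µg per sample, Tris/CHAPS/IGEPAL buffer with protease inhibitors) with fragment at 200 µM or vehicle. Labelled DUBs were NeutrAvidin-enriched, digested with LysC and trypsin, and run by diaPASEF LC-MS/MS. The values, average log2 fragment/vehicle ratios by unpaired t-test, come from global-median-normalised Spectronaut label-free quantities. Proteins with ≥2 unique peptides were used.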

[2] = biological target: T1, USP36 (UniProt Q9P275)
T1 sequence (whole entry): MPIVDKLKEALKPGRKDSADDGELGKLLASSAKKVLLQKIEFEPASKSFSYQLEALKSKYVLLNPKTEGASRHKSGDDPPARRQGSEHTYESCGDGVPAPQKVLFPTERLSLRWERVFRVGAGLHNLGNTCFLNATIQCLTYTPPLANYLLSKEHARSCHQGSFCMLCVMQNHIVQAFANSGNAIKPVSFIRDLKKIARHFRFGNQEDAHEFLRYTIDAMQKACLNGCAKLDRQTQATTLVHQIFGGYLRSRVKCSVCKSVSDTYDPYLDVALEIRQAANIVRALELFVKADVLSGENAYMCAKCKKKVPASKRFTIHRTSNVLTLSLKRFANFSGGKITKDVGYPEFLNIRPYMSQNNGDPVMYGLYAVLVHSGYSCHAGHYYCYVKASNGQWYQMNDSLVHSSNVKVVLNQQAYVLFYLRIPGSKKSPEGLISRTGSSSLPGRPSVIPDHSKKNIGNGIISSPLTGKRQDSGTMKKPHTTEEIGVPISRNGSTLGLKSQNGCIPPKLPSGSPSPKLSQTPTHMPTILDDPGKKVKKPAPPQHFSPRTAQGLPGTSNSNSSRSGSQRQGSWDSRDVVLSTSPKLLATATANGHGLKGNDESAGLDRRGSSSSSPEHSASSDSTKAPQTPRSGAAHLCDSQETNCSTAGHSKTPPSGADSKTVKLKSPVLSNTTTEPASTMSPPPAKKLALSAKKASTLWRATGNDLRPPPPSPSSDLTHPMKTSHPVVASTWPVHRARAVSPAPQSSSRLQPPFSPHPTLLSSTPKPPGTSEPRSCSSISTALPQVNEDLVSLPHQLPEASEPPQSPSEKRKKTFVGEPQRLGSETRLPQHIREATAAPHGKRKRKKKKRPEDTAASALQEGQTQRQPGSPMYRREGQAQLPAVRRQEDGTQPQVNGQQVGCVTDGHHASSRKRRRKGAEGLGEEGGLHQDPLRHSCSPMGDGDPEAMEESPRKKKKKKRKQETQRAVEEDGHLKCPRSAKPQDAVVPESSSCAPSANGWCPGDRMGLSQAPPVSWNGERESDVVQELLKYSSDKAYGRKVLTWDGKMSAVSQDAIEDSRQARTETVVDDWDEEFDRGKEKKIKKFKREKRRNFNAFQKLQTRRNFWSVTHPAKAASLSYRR
Procedure, shortened: as §1

[3] = biological target: T2, USP38 (UniProt Q8NB14)
T2 sequence (whole entry): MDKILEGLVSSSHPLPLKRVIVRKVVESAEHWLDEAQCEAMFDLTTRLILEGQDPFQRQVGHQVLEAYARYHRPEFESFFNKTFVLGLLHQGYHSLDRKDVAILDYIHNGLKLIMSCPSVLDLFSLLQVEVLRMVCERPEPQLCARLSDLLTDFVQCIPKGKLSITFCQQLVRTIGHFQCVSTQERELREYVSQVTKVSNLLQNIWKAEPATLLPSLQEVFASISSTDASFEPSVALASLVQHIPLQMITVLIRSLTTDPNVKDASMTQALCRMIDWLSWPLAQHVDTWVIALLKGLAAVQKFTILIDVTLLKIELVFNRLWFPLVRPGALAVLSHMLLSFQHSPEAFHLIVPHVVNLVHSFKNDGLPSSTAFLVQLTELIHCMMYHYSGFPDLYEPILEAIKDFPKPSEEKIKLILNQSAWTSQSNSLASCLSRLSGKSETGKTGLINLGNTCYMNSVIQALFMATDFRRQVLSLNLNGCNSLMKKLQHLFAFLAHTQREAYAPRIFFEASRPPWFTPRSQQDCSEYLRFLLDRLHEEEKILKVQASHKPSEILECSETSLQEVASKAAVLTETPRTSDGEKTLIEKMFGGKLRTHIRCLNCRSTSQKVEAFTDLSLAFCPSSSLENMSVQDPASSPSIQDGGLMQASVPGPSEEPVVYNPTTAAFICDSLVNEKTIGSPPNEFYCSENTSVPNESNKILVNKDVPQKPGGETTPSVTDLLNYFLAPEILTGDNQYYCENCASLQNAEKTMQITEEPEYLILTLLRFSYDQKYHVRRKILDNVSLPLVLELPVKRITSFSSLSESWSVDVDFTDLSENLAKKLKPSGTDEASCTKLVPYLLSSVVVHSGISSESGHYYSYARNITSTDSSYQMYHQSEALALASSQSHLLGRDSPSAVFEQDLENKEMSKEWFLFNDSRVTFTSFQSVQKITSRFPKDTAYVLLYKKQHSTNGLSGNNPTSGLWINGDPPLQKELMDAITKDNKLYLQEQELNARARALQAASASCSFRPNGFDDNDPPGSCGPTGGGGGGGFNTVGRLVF
Procedure, shortened: as §1

[4] = biological target: T3, USP39 (UniProt Q53GS9)
T3 sequence (whole entry): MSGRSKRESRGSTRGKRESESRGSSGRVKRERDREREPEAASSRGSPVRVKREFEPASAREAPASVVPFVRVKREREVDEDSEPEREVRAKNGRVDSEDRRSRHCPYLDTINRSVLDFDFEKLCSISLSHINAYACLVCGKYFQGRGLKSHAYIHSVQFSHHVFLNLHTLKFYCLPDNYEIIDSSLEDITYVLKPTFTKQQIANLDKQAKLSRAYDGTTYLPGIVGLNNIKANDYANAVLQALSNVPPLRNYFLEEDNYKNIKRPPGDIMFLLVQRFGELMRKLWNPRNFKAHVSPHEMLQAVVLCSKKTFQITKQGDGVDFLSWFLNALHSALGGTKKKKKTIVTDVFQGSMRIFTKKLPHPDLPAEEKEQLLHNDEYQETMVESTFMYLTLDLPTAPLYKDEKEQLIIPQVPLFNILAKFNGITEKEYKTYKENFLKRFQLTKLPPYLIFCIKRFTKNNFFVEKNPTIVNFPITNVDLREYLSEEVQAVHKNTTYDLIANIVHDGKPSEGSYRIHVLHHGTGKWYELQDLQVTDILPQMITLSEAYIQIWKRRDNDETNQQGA
Procedure, shortened: as §1

[5] = biological target: T4, USP4 (UniProt Q13107)
T4 sequence (whole entry): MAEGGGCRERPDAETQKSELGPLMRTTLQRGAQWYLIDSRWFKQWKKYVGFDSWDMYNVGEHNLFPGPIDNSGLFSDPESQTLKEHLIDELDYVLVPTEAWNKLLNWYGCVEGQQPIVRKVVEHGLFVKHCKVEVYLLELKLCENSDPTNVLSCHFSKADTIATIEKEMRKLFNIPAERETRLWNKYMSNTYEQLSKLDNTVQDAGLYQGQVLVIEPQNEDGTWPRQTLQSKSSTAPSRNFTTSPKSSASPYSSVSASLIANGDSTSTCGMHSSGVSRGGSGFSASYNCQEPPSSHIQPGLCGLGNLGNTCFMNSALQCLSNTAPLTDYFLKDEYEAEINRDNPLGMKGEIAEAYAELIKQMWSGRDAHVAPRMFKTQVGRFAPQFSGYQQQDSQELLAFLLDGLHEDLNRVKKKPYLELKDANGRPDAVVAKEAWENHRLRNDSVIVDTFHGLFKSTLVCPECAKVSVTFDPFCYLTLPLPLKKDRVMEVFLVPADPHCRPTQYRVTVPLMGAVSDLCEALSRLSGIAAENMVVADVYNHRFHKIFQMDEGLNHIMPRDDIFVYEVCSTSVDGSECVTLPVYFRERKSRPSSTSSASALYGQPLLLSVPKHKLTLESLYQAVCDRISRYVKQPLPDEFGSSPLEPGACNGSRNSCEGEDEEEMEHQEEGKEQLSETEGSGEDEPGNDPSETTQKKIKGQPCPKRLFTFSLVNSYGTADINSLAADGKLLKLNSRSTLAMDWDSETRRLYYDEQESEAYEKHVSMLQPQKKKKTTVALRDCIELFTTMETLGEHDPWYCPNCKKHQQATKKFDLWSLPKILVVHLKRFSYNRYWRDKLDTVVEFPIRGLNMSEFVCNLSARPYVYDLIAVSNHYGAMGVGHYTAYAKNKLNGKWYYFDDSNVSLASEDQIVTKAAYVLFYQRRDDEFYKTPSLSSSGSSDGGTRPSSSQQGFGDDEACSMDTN
Procedure, shortened: as §1

Measured: log2 ratio of Biotin-Ahx-Ub-VS probe labelling

CC(NC(=O)CCl)c1cnn(C2CC2)c1 (stereo not given)
inactive: [1] -0.133 | [2] -0.123 | [3] -0.144 | [4] -0.0478 | [5] -0.409
